The values that follow come from PMC10668032, “Altered binding affinity of SIX1-Q177R correlates with enhanced WNT5A and WNT pathway effector expression in Wilms tumor”.

The full ranking holds about 33,000 sequences; the median of “e-score” is about -0.05, and the highest 2% start at about 0.38. Only a selection was taken, and the highest values are over-represented in it overall.

In this assay the target is T1, SIX1-Q177R homeodomain (human, UniProt Q15475 108-198, Q177R).
T1 sequence: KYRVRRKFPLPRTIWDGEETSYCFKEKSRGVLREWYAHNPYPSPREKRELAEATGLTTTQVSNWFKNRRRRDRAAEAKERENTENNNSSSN
Kind of assay: universal protein binding microarray; Universal all-10-mer PBM (8x60K, AMADID 030236), 300 nM GST-tagged protein, Alexa Fluor 488 anti-GST; buffer, salt, pH and temperature not stated (as in Berger); high values mean tight binding. The following applies: protein: ivt; tags: N-terminal GST; dsDNA, one strand shown. In a few lines:
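After in vitro transcription/translation, GST-tagged homeodomains were quantified against a recombinant GST standard curve by anti-GST western blot. They were then placed in duplicate at 300 nM final concentration on universal 'all 10-mer' protein binding microarrays of 8×60K format.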
For the sequence ACCCGAGT, the binding signal was 0.259 ± 0.0341 E-score.

Turning to ACCTTACA, the binding signal was determined as 0.192 ± 0.02 E-score. For ACACCACA, the binding signal amounted to 0.485 ± 0.000106 E-score.

For the sequence GGAGTGCA, the binding signal was found to be 0.17 ± 0.0126 E-score. The value for ACCATGGG was 0.162 ± 0.0492 E-score; that for ACACATGG was 0.185 ± 0.0286 E-score; that for TCAGAACA was 0.228 ± 0.00667 E-score. The value for ACCCCGCA was 0.259 ± 0.0114 E-score; that for TAACGCCA was 0.16 ± 0.00152 E-score; that for ACCAGAGT was 0.16 ± 0.0333 E-score. The value for AGTAACAC was 0.424 ± 0.0116 E-score; that for CTCCCTAA was 0.165 ± 0.0334 E-score; that for ACCTGGAG was 0.222 ± 0.0157 E-score.

Take AAACACGG: the binding signal was 0.3488 ± 0.00234 E-score. The value for AACGTGTA was 0.353 ± 0.0523 E-score. The value for CGACCCCA was 0.233 ± 0.0324 E-score; that for CAACGCCG was 0.164 ± 0.00575 E-score. The value for AGTGTTTC was 0.299 ± 0.0238 E-score. As to TGTCATAA, the binding signal worked out at 0.1985 ± 0.00132 E-score.

For the sequence GTACGCTA, the binding signal stood at 0.153 ± 0.0129 E-score. The value for AGTACAAG was 0.205 ± 0.0236 E-score. The value for GGTGGGTA was 0.165 ± 0.0261 E-score; that for ACCGTGCC was 0.179 ± 0.0325 E-score. The value for ATGACTCC was 0.273 ± 0.00839 E-score; that for GTATGATA was 0.18 ± 0.0375 E-score; that for CAACACGA was 0.328 ± 0.0204 E-score. For GGGGTCGA, the binding signal is 0.298 ± 0.0393 E-score. The value for CACTAATC was 0.172 ± 0.0411 E-score.

Take AGTGTCAG: the binding signal was determined as 0.4435 ± 0.00254 E-score. The value for GTATCGAA was 0.199 ± 0.0103 E-score. Take CGGATCAC: the binding signal was 0.174 ± 0.0108 E-score.

For GGGTGTAC, the binding signal was 0.4828 ± 0.00134 E-score.

Consider CGACTCCC, for which the binding signal amounted to 0.263 ± 0.056 E-score. The value for CGTGTTGC was 0.333 ± 0.0224 E-score; that for ACCCCAGC was 0.235 ± 0.0628 E-score; that for ACCCTTAA was 0.175 ± 0.0783 E-score. As for ACCCGCCA, the binding signal stood at 0.152 ± 0.0278 E-score. Regarding ATACCCCA, the binding signal amounted to 0.254 ± 0.016 E-score. The value for CGAACACA was 0.215 ± 0.0469 E-score. The value for GAGCACCC was 0.283 ± 0.0502 E-score; that for AGTGTCAA was 0.424 ± 0.0101 E-score. The value for GGGAGTAA was 0.225 ± 0.0261 E-score; that for AGCACCAG was 0.247 ± 0.0221 E-score. As to GAGGGTAC, the binding signal is 0.183 ± 0.0122 E-score. The value for GGGGACAC was 0.41 ± 0.0266 E-score; that for CCGCGTCA was 0.156 ± 0.0229 E-score; that for CCGAGTGA was 0.156 ± 0.00131 E-score.

Take GTGTATTA: the binding signal was 0.401 ± 0.0189 E-score.

With ACACCGTC, the binding signal turned out to be 0.4594 ± 0.0011 E-score.

On to AAAGACAC, for which the binding signal stood at 0.425 ± 0.0124 E-score.

In the case of ACACTCCC, the binding signal is 0.404 ± 0.00738 E-score. The value for CCCCCCTC was 0.163 ± 0.0311 E-score. Consider CTCGGACA, for which the binding signal was 0.171 ± 0.0363 E-score.

On to CGTAACCC, for which the binding signal worked out at 0.225 ± 0.019 E-score. The value for CTAACACC was 0.478 ± 0.00653 E-score; that for CACTAGCC was 0.177 ± 0.031 E-score. The value for AAACGGTG was 0.308 ± 0.011 E-score; that for ACACGCCA was 0.381 ± 0.0176 E-score.

Consider ACAAACAC, for which the binding signal is 0.379 ± 0.0204 E-score.

As to GTGCACAC, the binding signal amounted to 0.271 ± 0.021 E-score. In the case of CACCGGAA, the binding signal is 0.288 ± 0.0177 E-score. The value for CACCGAAA was 0.329 ± 0.00917 E-score; that for TGGTGTAA was 0.486 ± 0.00978 E-score; that for CGATACTA was 0.157 ± 0.00168 E-score. As to ACCAGTGG, the binding signal was 0.189 ± 0.0039 E-score. As to AAGAGTGT, the binding signal was 0.363 ± 0.0349 E-score. The value for ATACACGG was 0.401 ± 0.0111 E-score; that for CCGCGACA was 0.241 E-score; that for ACCAACGC was 0.246 ± 0.0108 E-score. The value for CGGGAATA was 0.181 ± 0.0131 E-score. The value for CACTCTGG was 0.187 ± 0.00384 E-score; that for GTTTAAAC was 0.3445 ± 0.00099 E-score. As for CAGTCACA, the binding signal is 0.1706 ± 0.000283 E-score. The value for CGGGAACA was 0.157 ± 0.0155 E-score; that for ACAACCCC was 0.207 ± 0.03 E-score. Turning to GAACACGA, the binding signal was 0.3393 ± 0.000771 E-score. The value for GGGGGTAC was 0.331 ± 0.0182 E-score. The value for GGTAAACA was 0.188 ± 0.00443 E-score; that for CTACGACA was 0.172 ± 0.0171 E-score; that for CATGACCC was 0.218 ± 0.0214 E-score. The value for CCCCGGAC was 0.152 ± 0.0324 E-score; that for CCAGTTTA was 0.227 ± 0.00151 E-score. Take ACACGGGG: the binding signal is 0.4516 ± 0.00397 E-score. Consider CCGATCCC, for which the binding signal came to 0.221 ± 0.00253 E-score.

Consider CACCGAAC, for which the binding signal was 0.335 ± 0.0128 E-score. The value for CACGCAAA was 0.251 ± 0.0233 E-score.
